Source: PubChem BioAssay
For some assays here: Entries with a potency or affinity are not part of this list. Calls of active or inactive are those of the source. Unless noted, how the calls were made is not given here.

Key:
[1] = antimalarial activity against Dd2 strain (AID 2302;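 active means growth inhibition above 50% at the single 2 µM test dose, taken to imply half-maximal potency below 2 µM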;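 further: 0% = DMSO untreated growth and 100% = chloroquine plus artemisinin killed control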); conditions: P. falciparum Dd2 in RBCs, LDH growth readout, 72 h; at 2 µM; active compounds read high
[2] = human hepatoma cell viability loss – ATP luminescence, cytotoxicity control for P. falciparum antimalarial project, primary screen (AID 2303;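 active means inhibition above 50%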;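 further: 0% = DMSO wells and 100% = digitonin-killed cells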); conditions: HepG2 viability, 24-48 h, at 10 µM, active compounds read high
[3] = biological target: L-lactate dehydrogenase (Plasmodium falciparum (isolate CDC / Honduras)) (UniProt Q27743); assay: PfLDH activity inhibition – cell lysate, 3D7 strain, counter-screen for P. falciparum growth inhibition project (AID 2304);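 further: 0% = vehicle and 100% = reference inhibitor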; conditions: P. falciparum 3D7 crude extract, LDH APAD/NBT absorbance; at 2 µM; active compounds read high
[4] = inhibition of 3D7 malaria parasite growth – strain 3D7 (AID 2306);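 further: 0% = DMSO wells and 100% = chloroquine plus artemisinin control wells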; conditions: P. falciparum 3D7 erythrocytic growth, LDH absorbance, 72 h; at 2 µM; active compounds read high
[5] = biological target: Calcium-dependent protein kinase 1 (Plasmodium falciparum (isolate 3D7)) (UniProt P62344); assay: PfCDPK1 kinase inhibitors, biochemical, TCAMS library (AID 1159585; cut-off not given, nearly all actives have IC50 up to about 0.98 µM;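 further: inhibitors leave more ATP so luminescence rises with inhibition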); conditions: recombinant PfCDPK1, Kinase-Glo ATP depletion luminescence
[6] = biological target: Plasmodium falciparum protein kinase 6 (PK6, PF3D7_1337100) (UniProt Q8IDW1); assay: PfPK6 kinase inhibitors, biochemical, TCAMS library (AID 1159586); conditions: recombinant PfPK6, Kinase-Glo ATP depletion luminescence
[7] = biological target: Protein kinase 7 (PK7), Plasmodium falciparum 3D7 (PF3D7_0213400) (UniProt Q7YTF7); assay: inhibition of Plasmodium PK7 catalytic activity – biochemical, TCAMS antimalarial set, Kinase-Glo luminescence (AID 1159587); conditions: recombinant PfPK7, Kinase-Glo ATP depletion luminescence
[8] = biological target: Calcium-dependent protein kinase 4 (Plasmodium falciparum (isolate 3D7)) (UniProt Q8IBS5); assay: PfCDPK4 kinase inhibitors, biochemical, TCAMS library (AID 1159588; cut-off not given, nearly all actives have IC50 up to about 0.91 µM); conditions: recombinant PfCDPK4, Kinase-Glo ATP depletion luminescence
Sequence of Calcium-dependent protein kinase 4 (Plasmodium falciparum (isolate 3D7)) (Q8IBS5 whole entry, looked up): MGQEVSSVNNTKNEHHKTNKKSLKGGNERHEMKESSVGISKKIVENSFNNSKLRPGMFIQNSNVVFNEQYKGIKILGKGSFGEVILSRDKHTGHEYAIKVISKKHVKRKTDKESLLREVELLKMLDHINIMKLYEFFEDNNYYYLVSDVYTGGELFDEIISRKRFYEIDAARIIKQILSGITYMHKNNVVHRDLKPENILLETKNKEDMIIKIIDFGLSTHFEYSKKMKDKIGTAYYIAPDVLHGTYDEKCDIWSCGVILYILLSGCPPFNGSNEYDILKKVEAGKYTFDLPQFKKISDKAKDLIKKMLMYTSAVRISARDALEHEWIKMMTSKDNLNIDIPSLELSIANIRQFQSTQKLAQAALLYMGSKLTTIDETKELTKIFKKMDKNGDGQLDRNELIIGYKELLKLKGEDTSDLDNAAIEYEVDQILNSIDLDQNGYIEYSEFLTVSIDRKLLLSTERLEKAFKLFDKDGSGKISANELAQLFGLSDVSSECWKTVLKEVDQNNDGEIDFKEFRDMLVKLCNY

Sequence of Calcium-dependent protein kinase 1 (Plasmodium falciparum (isolate 3D7)) (P62344 whole entry, looked up): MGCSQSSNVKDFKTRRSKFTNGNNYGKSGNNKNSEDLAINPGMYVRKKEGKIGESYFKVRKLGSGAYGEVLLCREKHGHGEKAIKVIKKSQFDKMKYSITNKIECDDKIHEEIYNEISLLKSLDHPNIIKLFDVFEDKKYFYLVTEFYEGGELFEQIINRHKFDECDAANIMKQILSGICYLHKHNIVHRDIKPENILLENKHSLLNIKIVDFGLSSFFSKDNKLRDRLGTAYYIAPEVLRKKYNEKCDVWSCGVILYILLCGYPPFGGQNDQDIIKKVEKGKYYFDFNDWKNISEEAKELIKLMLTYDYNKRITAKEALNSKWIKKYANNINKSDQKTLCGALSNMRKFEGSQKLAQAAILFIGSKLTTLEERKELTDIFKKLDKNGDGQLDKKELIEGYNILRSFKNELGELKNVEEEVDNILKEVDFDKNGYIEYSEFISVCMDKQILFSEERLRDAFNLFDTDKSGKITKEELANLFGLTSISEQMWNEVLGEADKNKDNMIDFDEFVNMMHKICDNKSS
Sequence of Plasmodium falciparum protein kinase 6 (PK6, PF3D7_1337100) (Q8IDW1 1-305): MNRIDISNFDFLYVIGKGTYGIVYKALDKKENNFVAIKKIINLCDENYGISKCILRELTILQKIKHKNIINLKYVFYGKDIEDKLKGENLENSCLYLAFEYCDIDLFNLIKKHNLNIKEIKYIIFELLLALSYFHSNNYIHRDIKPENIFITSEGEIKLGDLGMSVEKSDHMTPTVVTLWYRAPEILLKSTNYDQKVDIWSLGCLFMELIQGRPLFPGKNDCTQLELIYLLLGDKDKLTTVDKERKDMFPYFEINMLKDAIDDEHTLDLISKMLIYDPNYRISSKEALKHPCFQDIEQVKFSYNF
Sequence of Protein kinase 7 (PK7), Plasmodium falciparum 3D7 (PF3D7_0213400) (Q7YTF7 1-343): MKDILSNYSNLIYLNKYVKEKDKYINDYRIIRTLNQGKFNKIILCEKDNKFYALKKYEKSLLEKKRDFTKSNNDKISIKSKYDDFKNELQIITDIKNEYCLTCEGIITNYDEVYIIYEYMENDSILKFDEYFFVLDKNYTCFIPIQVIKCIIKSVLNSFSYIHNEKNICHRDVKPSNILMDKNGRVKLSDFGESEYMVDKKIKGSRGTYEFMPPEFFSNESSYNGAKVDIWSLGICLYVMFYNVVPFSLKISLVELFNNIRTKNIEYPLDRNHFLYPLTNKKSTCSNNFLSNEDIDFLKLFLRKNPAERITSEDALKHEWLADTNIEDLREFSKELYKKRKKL
Sequence of L-lactate dehydrogenase (Plasmodium falciparum (isolate CDC / Honduras)) (Q27743 whole entry, looked up): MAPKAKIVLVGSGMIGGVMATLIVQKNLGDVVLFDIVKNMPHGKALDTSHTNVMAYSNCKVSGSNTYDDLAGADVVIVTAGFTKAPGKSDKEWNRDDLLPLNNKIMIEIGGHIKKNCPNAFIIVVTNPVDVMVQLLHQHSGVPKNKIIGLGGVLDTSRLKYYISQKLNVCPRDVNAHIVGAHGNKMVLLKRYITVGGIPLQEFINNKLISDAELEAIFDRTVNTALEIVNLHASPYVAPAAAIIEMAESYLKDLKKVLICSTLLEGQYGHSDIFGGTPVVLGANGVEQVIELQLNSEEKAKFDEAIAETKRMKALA

CCCN(CCCCCCN(CCC)CCc1ccc(O)c(O)c1)CCc1ccc(O)cc1
inactive: growth inhibition [1] 5% | inhibition [2] 0% | inhibition [3] -1% | outcome [5] | outcome [6] | outcome [7] | outcome [8]
active: growth inhibition [4] 90%

CC(=O)Nc1nc(C(=O)Nc2ccc(-c3cccc(-c4nc5ccccc5[nH]4)c3)cc2)cs1
inactive: inhibition [3] -10% | outcome [5] | outcome [6] | outcome [7] | outcome [8]
active: growth inhibition [1] 83% | inhibition [2] 68% | growth inhibition [4] 99%

Cc1cc(C)c(C)c(S(=O)(=O)N2CCCCC(c3ccc(F)c(F)c3)=N2)c1C
inactive: inhibition [2] 5% | inhibition [3] -3% | outcome [5] | outcome [6] | outcome [7] | outcome [8]
active: growth inhibition [1] 60% | growth inhibition [4] 86%

O=C(Nc1cc(Cl)ccc1-n1cncn1)C1(c2ccccc2)CC1
active: growth inhibition [1] 91% | growth inhibition [4] 98%
inactive: inhibition [2] 3% | inhibition [3] -2% | outcome [5] | outcome [6] | outcome [7] | outcome [8]

O=C(Cn1c(CCc2cccc(F)c2F)cc(=O)c2cccnc21)N(CCN1CCCC1)Cc1ccc(-c2ccc(C(F)(F)F)cc2)cc1
active: growth inhibition [1] 64% | growth inhibition [4] 99%
inactive: inhibition [2] 48% | inhibition [3] -3% | outcome [5] | outcome [6] | outcome [7] | outcome [8]

CCC(C)c1ccc(Nc2nc(C)cc(N(CC)CCCN3CCCCC3)n2)cc1 (stereo not given)
inactive: inhibition [3] -7% | outcome [5] | outcome [6] | outcome [7] | outcome [8]
active: growth inhibition [1] 83% | inhibition [2] 55% | growth inhibition [4] 101%

Cc1[nH]cnc1-c1cccc(NC(=O)c2cc3ccccc3s2)c1
inactive: growth inhibition [1] 48% | inhibition [2] 5% | inhibition [3] -5% | outcome [5] | outcome [6] | outcome [7] | outcome [8]
active: growth inhibition [4] 99%

CCN1CCC(N(Cc2ccc(-c3ccc(C(F)(F)F)cc3)o2)C(=O)Cn2c(CCc3cccc(F)c3F)nc(=O)c3ccccc32)CC1
inactive: inhibition [2] 45% | inhibition [3] -1% | outcome [5] | outcome [6] | outcome [7] | outcome [8]
active: growth inhibition [1] 88% | growth inhibition [4] 91%

CC1(C)N=C(N)N=C(N)N1OCC1COc2ccccc2O1 (stereo not given)
inactive: inhibition [3] -1% | outcome [5] | outcome [6] | outcome [7] | outcome [8]
active: growth inhibition [1] 66% | inhibition [2] 56% | growth inhibition [4] 96%

COc1ccc(CNCc2ccc(-c3cccc(-c4nc5ccc(F)cc5[nH]4)c3)cc2)cc1
active: growth inhibition [1] 94% | growth inhibition [4] 102%
inactive: inhibition [2] 33% | inhibition [3] 3% | outcome [5] | outcome [6] | outcome [7] | outcome [8]

Cc1c(C)n(C2CCCC2)c2ncnc(OC3CCN(CC(=O)NC4CC4)CC3)c12
inactive: inhibition [2] 13% | inhibition [3] -4% | outcome [5] | outcome [6] | outcome [7] | outcome [8]
active: growth inhibition [1] 92% | growth inhibition [4] 95%

CCc1c[nH]c2c(N3CCCS3(=O)=O)cc(C(=O)N[C@@H](Cc3ccccc3)[C@H](O)CNC(C)(C)CCCC(C)C)cc12
active: growth inhibition [1] 98% | growth inhibition [4] 96%
inactive: inhibition [2] 13% | inhibition [3] -2% | outcome [5] | outcome [6] | outcome [7] | outcome [8]

CCNC(=O)Nc1ccc(-c2cccc(-c3nc4c(C)cccc4[nH]3)c2)cc1
active: growth inhibition [4] 91%
inactive: growth inhibition [1] 34% | inhibition [2] 16% | inhibition [3] -8% | outcome [5] | outcome [6] | outcome [7] | outcome [8]

CCNc1cc(CC)nc(Nc2ccc(C)cc2)n1
inactive: growth inhibition [1] 24% | inhibition [2] 22% | inhibition [3] -1% | outcome [5] | outcome [6] | outcome [7] | outcome [8]
active: growth inhibition [4] 100%

O=C(NCCc1ccccc1)c1cc(-c2cccnc2)cnc1NCC1CC1
active: growth inhibition [4] 93%
inactive: growth inhibition [1] 35% | inhibition [2] 3% | inhibition [3] 6% | outcome [5] | outcome [6] | outcome [7] | outcome [8]

Cc1nc(-c2nc(NCc3ccncc3)ncc2-c2ccsc2)sc1C
inactive: inhibition [2] 8% | inhibition [3] 2% | outcome [5] | outcome [6] | outcome [7] | outcome [8]
active: growth inhibition [1] 83% | growth inhibition [4] 91%

CC(C)[C@H](NC(=O)c1ccc(O)c(-c2ccc(Cl)c(Cl)c2)c1)C(=O)NCCN1CCCC1
active: growth inhibition [1] 83% | growth inhibition [4] 98%
inactive: inhibition [2] 4% | inhibition [3] 4% | outcome [5] | outcome [6] | outcome [7] | outcome [8]

CCCCCN1CCN(Cc2cccc(NC(=O)c3ccc(Cl)c(Cl)c3)c2)CC1
active: growth inhibition [4] 90%
inactive: growth inhibition [1] 33% | inhibition [2] 24% | inhibition [3] 3% | outcome [5] | outcome [6] | outcome [7] | outcome [8]

CN(C)c1ccc(-c2ccc(C(=O)NC3CCN(Cc4ccccc4)CC3)s2)cc1
inactive: growth inhibition [1] 10% | inhibition [2] 20% | inhibition [3] -3% | outcome [5] | outcome [6] | outcome [7] | outcome [8]
active: growth inhibition [4] 92%

CCN(CC)CCN(Cc1ccc(-c2ccc(C(F)(F)F)cc2)cc1)C(=O)Cn1c(CCc2ccc(F)cc2)nc(=O)c2sccc21
active: growth inhibition [1] 90% | inhibition [2] 100% | growth inhibition [4] 99%
inactive: inhibition [3] -3% | outcome [5] | outcome [6] | outcome [7] | outcome [8]

Cc1cc2c(cc1C(F)(F)F)N(C(=O)Nc1cc(C(=O)NC3CCN(Cc4ccccc4)C3)cc(C(F)(F)F)c1)CC2 (stereo not given)
active: growth inhibition [1] 97% | growth inhibition [4] 101%
inactive: inhibition [2] 22% | inhibition [3] 0% | outcome [5] | outcome [6] | outcome [7] | outcome [8]

Clc1ccc(-c2cc(-c3csc(Nc4ccncc4)n3)on2)cc1
inactive: inhibition [2] 1% | inhibition [3] 3% | outcome [5] | outcome [6] | outcome [7] | outcome [8]
active: growth inhibition [1] 99% | growth inhibition [4] 100%

O=C(CCc1cccnc1)Nc1cccc(-c2ccc(-c3nc4ccc(C(F)(F)F)cc4[nH]3)s2)c1
active: growth inhibition [4] 89%
inactive: growth inhibition [1] 13% | inhibition [2] 35% | inhibition [3] 2% | outcome [5] | outcome [6] | outcome [7] | outcome [8]

O=C(Nc1ccc(F)cc1)c1cnc(N2CCN(c3ccncc3)CC2)c(Cl)c1
inactive: inhibition [2] 41% | inhibition [3] -3% | outcome [5] | outcome [6] | outcome [7] | outcome [8]
active: growth inhibition [1] 81% | growth inhibition [4] 100%

CN(CCN)Cc1cccc(-c2ccc(-c3nc4ccc(C(F)(F)F)cc4[nH]3)s2)c1
active: growth inhibition [1] 92% | growth inhibition [4] 100%
inactive: inhibition [2] 27% | inhibition [3] 5% | outcome [5] | outcome [6] | outcome [7] | outcome [8]

COCCNC(=O)c1ccc(OC2CCN(CC(C)=Cc3ccccc3)CC2)c(Cl)c1
inactive: inhibition [2] 18% | inhibition [3] 2% | outcome [5] | outcome [6] | outcome [7] | outcome [8]
active: growth inhibition [1] 95% | growth inhibition [4] 94%

O=C(NC1CCN(Cc2ccc(Cl)cc2)CC1)c1cn(-c2ccccc2)nc1-c1cccnc1
inactive: growth inhibition [1] 9% | inhibition [2] 13% | inhibition [3] -2% | outcome [5] | outcome [6] | outcome [7] | outcome [8]
active: growth inhibition [4] 93%

COc1ccc(CNc2nc(NCCc3ccccc3)c3cc(OC)c(OC)cc3n2)cc1OC
inactive: inhibition [2] 48% | inhibition [3] 3% | outcome [5] | outcome [6] | outcome [7] | outcome [8]
active: growth inhibition [1] 101% | growth inhibition [4] 100%

CCc1cn(C)c2c(N3CCCC3=O)cc(C(=O)N[C@@H](Cc3ccccc3)[C@H](O)CNC3CCCCC3)cc12
active: growth inhibition [1] 98% | growth inhibition [4] 97%
inactive: inhibition [2] 8% | inhibition [3] -1% | outcome [5] | outcome [6] | outcome [7] | outcome [8]

COC(=O)C1(NC(=O)c2ccc(-n3nc(C)c(-c4ccccc4)c3N)cc2)CCCC1
active: growth inhibition [1] 81% | growth inhibition [4] 96%
inactive: inhibition [2] 9% | inhibition [3] -5% | outcome [5] | outcome [6] | outcome [7] | outcome [8]

N#Cc1c(N2CCN(c3ccc(F)cc3)CC2)nc(N)c2c(N)nc3c(c12)CC(=O)N3C1CC1
inactive: inhibition [2] 2% | inhibition [3] -8% | outcome [5] | outcome [6] | outcome [7] | outcome [8]
active: growth inhibition [1] 82% | growth inhibition [4] 95%

Cc1c(NCCCNCc2cc(Cl)cc(Cl)c2Cl)[nH]c2ccccc2c1=O
active: growth inhibition [1] 86% | growth inhibition [4] 101%
inactive: inhibition [2] 35% | inhibition [3] -2% | outcome [5] | outcome [6] | outcome [7] | outcome [8]

CCc1sc(N2CCN(C)CC2)nc1C(=O)Nc1ccc(F)cc1C(F)(F)F
inactive: inhibition [2] -1% | inhibition [3] 5% | outcome [5] | outcome [6] | outcome [7] | outcome [8]
active: growth inhibition [1] 98% | growth inhibition [4] 101%

O=C1CCCN1CCCNCc1ccc(-c2cccc(-c3nc4ccc(C(F)(F)F)cc4[nH]3)c2)cc1
inactive: inhibition [2] 14% | inhibition [3] 2% | outcome [5] | outcome [6] | outcome [7] | outcome [8]
active: growth inhibition [1] 98% | growth inhibition [4] 100%

Nc1nc(N)c2c(ccc3c2ccn3Cc2cccc3ccccc23)n1
inactive: inhibition [3] -3% | outcome [5] | outcome [6] | outcome [7] | outcome [8]
active: growth inhibition [1] 95% | inhibition [2] 65% | growth inhibition [4] 99%

O=C(NCc1ccco1)c1ccc(S(=O)(=O)c2ccc(Cl)cc2)cc1
active: growth inhibition [1] 95% | growth inhibition [4] 97%
inactive: inhibition [2] 6% | inhibition [3] -3% | outcome [5] | outcome [6] | outcome [7] | outcome [8]

CN(C)c1ccc2c(c1)Sc1cc(N(C)C)ccc1N2C(=O)c1cccc(C(=O)O)c1
active: growth inhibition [1] 73% | growth inhibition [4] 99%
inactive: inhibition [2] 8% | inhibition [3] -3% | outcome [5] | outcome [6] | outcome [7] | outcome [8]

COc1ccc(C(C(=O)NC2CCN(C[C@H](O)c3ccnc4ccc(OC)cc34)CC2)N2CCc3ccccc3C2)cc1 (stereo not given in full)
inactive: growth inhibition [1] 30% | inhibition [2] 19% | inhibition [3] -3% | outcome [5] | outcome [6] | outcome [7] | outcome [8]
active: growth inhibition [4] 96%

CCCCCCn1c(Sc2ccc(C#N)c([N+](=O)[O-])c2)nnc1-c1ccc(N(C)C)cc1
inactive: growth inhibition [1] 25% | inhibition [2] -1% | inhibition [3] 7% | outcome [5] | outcome [6] | outcome [7] | outcome [8]
active: growth inhibition [4] 92%

CCC(=O)N(c1ccccc1)C1CCN(CCCC(NC(=O)c2cc(C(F)(F)F)cc(C(F)(F)F)c2)c2ccc(Cl)c(Cl)c2)CC1 (stereo not given)
active: growth inhibition [1] 57% | growth inhibition [4] 96%
inactive: inhibition [2] 24% | inhibition [3] 0% | outcome [5] | outcome [6] | outcome [7] | outcome [8]
